Results on two compounds are retold here after PubChem BioAssay (EPA / NIEHS).

Inconclusive results are not listed. Activity calls are given as the source filed them. The calls were made as follows: active = hit-call score of the fitted dose curve at least 0.9, where 1 is the maximum; inconclusive = response in the unintended direction; inactive = score below 0.9.

A short description of test [1]: CCTE_Mundy_HCI_hN2_NOG_NeuriteCount: CCTE's Neurite Outgrowth Assay in human hN2 cells for Neurite Count, Mundy Lab (AID 2284219). An outline of the steps:
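In this morphology assay, hNP1-derived neurons received test chemical 2 h post-plating and were fixed two days later in warm paraformaldehyde/sucrose containing Hoechst 33342. Neurites, labelled by rabbit anti-βIII-tubulin (1:800) and Alexa Fluor-488 (1:500), were counted automatically.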

A short description of test [2]: CCTE_Mundy_HCI_hN2_NOG_NeuriteLength: CCTE's Neurite Outgrowth Assay in human hN2 cells for Neurite Length, Mundy Lab (AID 2284220). The method, then: CCTE_Mundy_HCI_hN2_NOG is a multiplexed, cell-based-readout assay that uses immature neurons derived from hNP1 neuroprogenitor cells with measurements taken at 50.33 hours after chemical dosing in a microplate: 96-well plate.CCTE_Mundy_HCI_hN2_NOG_NeuriteLength is one of four components of the CCTE_Mundy_HCI_hN2_NOG assay. It measures neurite outgrowth related to neurite length using High Content Imaging of fluorescently labelled markers.[…] Using a type of morphology reporter, loss -of-signal activity can be used to understand developmental effects.
Exposure starts 2 hours post-plating by adding 10 ul of the working solution to 90 ul of media in the wells for a 1/10 dilution. Forty-eight hours after chemical treatment cells are fixed by direct addition of 100 ul of warm (37C) Dulbecco's phosphate buffered saline (DPBS) fixative solution containing 8% paraformaldehyde, 8% sucrose, and 0.1% of 3 mg/ml Hoechst 33342 into each well. Primary antibodies are prepared by dilution in Immunocytochemical Staining Buffer (ISB), 10X Dulbecco's PBS, 0.1% Saponin, 5% Bovine Serum Albumin, 0.5% NaN3 (Sodium Azide) and betaIII-tubulin (rabbit anti-betaIII-tubulin, 1:800) followed by Alexa Fluor-488 secondary (1:500) to label neuronal cell bodies and neurites. A Cellomics ArrayScan VTi HCS Reader is used for automated image acquisition and analysis of neurite outgrowth.

Test [3] in a line: CCTE_Mundy_HCI_hN2_NOG_NeuronCount: CCTE's Neurite Outgrowth Assay in human hN2 cells for Neuron Count, Mundy Lab (AID 2284221). The method, boiled down: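 Read-out is the number of betaIII-tubulin-positive neurons imaged by automated high-content analysis, with DMSO as negative control.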

Consider `NC(=O)c1ccc(N)nc1`, for which the outcome in test [1] and in test [2] was inactive. The AC50 in test [3] is 0.862 nM (active).

`CNC(=O)CSP(=O)(OC)OC`: the outcome in test [1] and in test [2] was inactive.

Broadly, the AC50 is the midpoint of the concentration-response curve, whichever way the signal moves.
